RORgamma inh: ROR gamma (mouse) transcription inhibition; Drosophila S2 Gal4-RORgamma UAS-luciferase reporter, 20 h; P51450; Potency, µM (titrated, usually from 53.6 µM), without a hit: at the top dose activity change, negative = inhibition, usual class: inhibitors; AID 2551; 310,000 compounds, 5.4% hits; note: nearly all actives have a fitted effect of over 60% in size
Target sequence (P51450 whole entry, looked up, the tested form may be a part): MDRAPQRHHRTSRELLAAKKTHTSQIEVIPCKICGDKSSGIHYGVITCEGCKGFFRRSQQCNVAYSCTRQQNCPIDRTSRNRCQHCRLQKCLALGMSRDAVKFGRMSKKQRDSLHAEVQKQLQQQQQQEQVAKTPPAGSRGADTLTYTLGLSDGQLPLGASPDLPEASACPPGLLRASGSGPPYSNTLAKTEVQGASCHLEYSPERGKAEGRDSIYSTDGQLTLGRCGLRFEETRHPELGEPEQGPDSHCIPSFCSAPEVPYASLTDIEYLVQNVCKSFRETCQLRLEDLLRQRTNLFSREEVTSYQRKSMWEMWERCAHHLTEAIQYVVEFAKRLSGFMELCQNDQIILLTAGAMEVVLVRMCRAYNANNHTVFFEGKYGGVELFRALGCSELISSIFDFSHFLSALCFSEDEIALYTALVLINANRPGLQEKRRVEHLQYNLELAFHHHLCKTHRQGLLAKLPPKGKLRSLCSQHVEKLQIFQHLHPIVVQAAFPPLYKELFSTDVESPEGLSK
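ROR gamma transcriptional activity was tracked as Gal4-UAS luciferase output in stably transfected Drosophila Schneider cells, with compound added 1 hr before 700 uM copper sulfate induction and a 20 hr ambient-temperature incubation.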
TDP1 cell CPT: growth inhibition of DT40 Tdp1-/-;hTDP1 cells with camptothecin (screen for TDP1 inhibitors) | chicken DT40 Tdp1-/-;hTDP1 cells + 20 nM CPT, ATP luminescence, 48 h | Potency, µM (titrated, usually from 46.2 µM), for the others: at the highest dose activity change, negative = growth inhibition, actives largely listed as inhibitors | 420,000 compounds, 12% hits | AID 686979; note: nearly all actives have a fitted effect of over 55% in size
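Chicken DT40 Tdp1-/- cells stably complemented with human TDP1 were seeded at 400 cells/well in medium containing 20 nM camptothecin, exposed to pin-transferred compounds, and grown at 37 °C for at least 48 hr. Viability was read as ATP luminescence.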
Gal4-VP16 FLuc: counter-screen for ROR gamma inhibitors: Gal4-VP16 reporter. Drosophila S2 Gal4-VP16 UAS-luciferase, luminescence, 20 h. Potency, µM (doses to about 53.6 µM), inactives show top-dose activity, negative = inhibition, hits mostly inhibitors. 310,000 compounds, 3.5% hits;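 note: Gal4-VP16 expression switched on by copper sulfate through the metallothionein promoter; nearly all actives have a fitted effect of over 50% in size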
TDP1 cell noCPT: qHTS for Inhibitors of human tyrosyl-DNA phosphodiesterase 1 (TDP1): qHTS in cells in absence of CPT; 420,000 compounds, 15% hits; Potency, µM (top dose mostly 46.2 µM), inactives show at the highest dose activity change, negative = growth inhibition, most hits filed as inhibitors; DT40 Tdp1-/- hTDP1 cells, no CPT, ATP luminescence, 48 h; note: nearly all actives have a fitted effect of over 55% in size
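Chicken DT40 Tdp1-/- cells stably complemented with human TDP1 were seeded at 400 cells/well with DMSO in place of 20 nM camptothecin. After compound pinning, cells grew at least 48 hr at 37 °C; viability read by CellTiter-Glo luminescence.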
ALOX12 inh: ALOX12 (human) lipoxygenase inhibition | P18054 | 580,000 compounds, 1.1% hits | purified 12hLO, xylenol orange hydroperoxide absorbance | Potency, µM (doses to about 108 µM), inactives show top-dose activity change, negative = inhibition, usual class: inhibitors | AID 1671190
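Purified human 12hLO (150 nM final) in 25 mM Hepes, 0.01% Triton X-100, pH 7.0 was preincubated 15 min at room temperature with compound. Then 40 uM arachidonic acid was added, 30 min. Hydroperoxide was read by Fe-XO absorbance ratio 573/405 nm.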
ELG1 repair inh: inhibitors of ELG1-dependent DNA repair in HEK293T cells. AID 504467. HEK293T ELG1-luciferase reporter, luminescence, 16 h; DNA damage induced by 5-fluorouridine. Potency, µM (highest dose often 46.1 µM), for the others: at the top dose activity change, negative = inhibition, hits mostly inhibitors. 330,000 compounds, 2.3% hits; note: nearly all actives have a fitted effect of over 55% in size
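Quantitative HTS, concentration-response format. 2,000 cells/well co-treated with 5-fluorouridine and compound, 16 hr in 5% CO2 at 37 °C; ONE-Glo luminescence read after 30 min.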
* hit, by the source's call; i = inactive; ? = inconclusive; / = no result shown; ! = not confirmed by another sample; [ ] = dose if it differs, or a comment. Shown are actives, neighbours in structure and some others; about 15% of the full set was active somewhere. Calls come from the whole dose curve; as a rule, active = well fitted curve in the direction sought with a large enough effect; inconclusive = small, poorly fitted or top-dose-only effect, or another doubt; inactive = no such curve, though single readings can be large; an effect the other way counts as inactive or inconclusive. % is set by controls: 0 for no effect and ±100 for the full control effect; potency is the fitted concentration of half-maximal effect.

SMILES | RORgamma inh | TDP1 cell CPT | Gal4-VP16 FLuc | TDP1 cell noCPT | ALOX12 inh | ELG1 repair inh
O=S(=O)(CCSc1ccc(Br)cc1)c1ccc(Cl)cc1 | / | / | / | / | 22% | /
CC(Sc1ncnc2nc[nH]c12)C(=O)Nc1ccc(OC(F)(F)F)cc1 (centres undefined) | / | / | / | / | 5% | /
COc1ccc(OC)c(NC(=O)N(C)CCc2noc(C(=O)NCc3ccccc3)n2)c1 | / | / | / | / | 2% | /
CCC(C(=O)Nc1ccncc1)c1ccccc1 (centres undefined) | ? | ? | 13µM* | 16µM* | 10% | -24%
Cc1ccc(N=C(N)N=C(N)N)cc1 | 1% | -13% | -5% | -27% | 0% | -21%
CCCn1cnc2cc(NCc3ccc(OC)cc3OC)ccc21 | / | 16µM* | / | 23µM* | 7% | /
CCCS(=O)(=O)N1CCCC(C(=O)NCCc2ccccc2)C1 (centres undefined) | 47% | 33% | 3% | 5% | 11% | 2%
CCOC(=O)CSc1nc2ccccc2c(=O)n1CC | -4% | -4% | 3% | 7% | 0% | 11%
O=C(c1cccc(F)c1)N1CCOc2ccc(CN3CCc4ccccc4C3)cc2C1 | / | / | / | / | -5% | /
COc1ccc(OC)c(NC(=O)C2CCC(CNc3c(N4CCC(C)CC4)c(=O)c3=O)CC2)c1 (centres undefined) | 0.79µM* | ? | -7% | ? | 9%[57.4 µM] | ?
Cc1ccc(S(=O)(=O)Nc2nc3ccccc3nc2Nc2ccc(F)cc2)cc1 | / | / | / | / | 6% | /
CCn1c(C)c(C)c2cc(C(=O)NCC(C)c3ccccc3)ccc21 (centres undefined) | / | 16µM* | / | 29µM* | -5% | /
N#C/C(=C\c1ccc(O)c(O)c1)C(=O)NCCCc1ccccc1 | 22µM*! | ? | 11µM* | 4.1µM* | 28µM*! | -5%
Oc1c(/C=C/C=C/C=Nc2ccccc2)sc(=S)n1Cc1ccccc1 | 1% | ? | -5% | 21µM* | 13µM* | ?
CCOc1ccc(-c2cn3c(n2)sc2cc(C(=O)NC4CCCc5ccccc54)ccc23)cc1 (centres undefined) | / | 12µM* | / | 5.2µM* | -10% | /
Cc1ccc(Cn2c(CNS(=O)(=O)c3c(C)cc(C)cc3C)nc3cccnc32)cc1 | / | 16µM* | / | ? | ? | /
COc1ccc(C(=O)CC(=O)C(=O)Nc2ccccc2Cl)cc1 | 6.3µM* | 13µM* | 3.2µM* | 10µM* | 35% | -14%
COc1ccc(-c2nc3ccc(C(=O)NCC(OC)OC)cc3nc2-c2ccc(OC)cc2)cc1 | 31% | 10µM* | -18% | 8.2µM* | 0% | 16µM*
COc1ccc(N2CCN(Cc3nc4ccsc4c(=O)[nH]3)CC2)cc1 | 14% | -4% | 2% | -4% | -17% | 3%
COc1cncc(CN2CCC3(CC2)OC(=O)N(Cc2csc(C)n2)C3(C)c2ccccc2)c1 (centres undefined) | / | / | / | / | 30% | /
COc1ccccc1CCNC(=O)c1cc(-c2ccncc2)nc2ccc(Br)cc12 | 1% | ? | -16% | 21µM* | -9% | ?
c1ccc(CNc2nc(-c3ccoc3)nc3ccccc23)cc1 | 31% | ? | 16% | ? | 16µM* | /
O=C(NNS(=O)(=O)c1ccc(F)cc1F)C1Cc2c(ccc3ccccc23)O1 (centres undefined) | ? | 18µM* | ? | 18µM* | 7% | -5%
CCCCCCCn1c(=O)c(C(=O)OC)c(N)c2ccccc21 | 1.8µM* | 3.3µM* | 1.3µM* | 3.3µM* | 422% | ?
O=C(C(c1ccccc1)c1ccccc1)N1CCC(c2nc(-c3ccccc3Cl)no2)CC1 | / | 23µM* | / | ? | 6% | /
SMILES | RORgamma inh | TDP1 cell CPT | Gal4-VP16 FLuc | TDP1 cell noCPT | ALOX12 inh | ELG1 repair inh
CCc1cc2c(=O)c(-c3nc4ccccc4n3C)c(C(C)C)oc2c(CN2CCN(C)CC2)c1O | 11% | 7.3µM* | 3% | 12µM* | -17% | ?
COc1ccccc1N1CCN(c2ncnc3c2c(-c2ccccc2)cn3-c2cccc(C)c2)CC1 | / | 18µM* | / | ? | -6% | /
Cc1cccc(CNC(=O)c2ccc3oc(=O)n(Cc4ccccc4)c3c2)c1 | / | ? | / | ? | -16% | /
O=C(N/N=C/c1cccs1)c1n[nH]c2c1CCCC2 | 5µM* | ? | 7.9µM* | 21µM* | i | ?
Cc1ccnc2c(N3C(=O)C4C5c6ccccc6C(c6ccccc65)C4C3=O)cccc12 (centres undefined) | ? | 21µM* | -8% | 16µM* | 25% | ?
C(=N\NC1=Nc2cccc3cccc1c23)/c1ccccc1 | 2.2µM* | 7% | ? | ? | -15% | ?
O=C(CCC1CCCO1)N1CCSCC1 (centres undefined) | / | / | / | / | -57% | /
CC(C)C(=O)Nc1ccc(-c2nnc(-c3ccccc3)o2)cc1 | -3% | -12% | -3% | ? | -1% | ?
COc1cc(-c2cc(C)c3cccc(OC)c3n2)cc2c1OCCN(C(=O)CCn1ccc(C)n1)C2 | / | -16%[9.04 µM] | / | 23µM* | 9% | /
COc1ccc(C(CCN2CCN(c3ccccc3)CC2)c2c(OC)cc(OC)c3c(-c4ccccc4)cc(=O)oc23)cc1 (centres undefined) | 25% | ? | -13% | ? | -3% | -2%
Cc1ccc2c(CNC3CCCCC3)c(C(=O)O)n(Cc3ccc(F)cc3)c2c1 | / | -20% | / | ? | 0% | /
CCN1C(=O)CCC2(C(=O)NCC3CC3)CCCC=C12 (centres undefined) | / | / | / | / | 21% | /
Cc1c(C)c2c(OCC(=O)NCc3ccncc3)cc3c(c2oc1=O)CCC(C)(C)O3 | 3% | ? | 4% | ? | 26% | 4%
COc1ccc(-c2cnc(C)o2)cc1S(=O)(=O)Nc1ccc(NC(C)=O)cc1 | / | -3% | / | -6% | ? | /
COc1ccc(/C=N/N=C2/NC(=O)C(c3ccccc3)S2)c(OC)c1 (centres undefined) | 14µM* | -1% | -3%[0.365 µM] | -3% | 0% | 14%
O=C(c1cnc[nH]1)N1CC(F)(F)C[C@H]1c1nc(C2CC2)no1 | / | / | / | / | 2% | /
Cc1c(NC(=O)c2ccco2)cccc1C(=O)N1CCn2nc(C(=O)O)cc2C1 | / | / | / | / | -2% | /
Cc1ccc(N(CCC(=O)NCC2CCCO2)S(=O)(=O)c2ccccc2)cc1 (centres undefined) | / | / | / | / | 6% | /
Nc1nc(CN2CCN(C(=O)c3cccc(F)c3)CC2)nc2ccccc12 | / | / | / | / | 68% | /

Source: PubChem BioAssay
